In PubChem BioAssay (Tox21):
Inconclusive results are not listed. Values without a mark were called inactive. Calls of active or inactive are those of the source. The call rests on the fitted dose curve.

Biological target: Beta-2 adrenergic receptor (Homo sapiens) (UniProt P07550)
Test: Adrenergic beta2 receptor (ADRB2) small molecule antagonists, cell-based qHTS assay (AID 1963592); further: nearly all actives have a fitted effect of over 50% in size
Settings: CHO-ADRB2 cells, isoproterenol-stimulated cAMP HTRF ratio, 0.5 h; series mostly up to 92.4 µM; activity change, negative = inhibition: at the top concentration
From the text: U.S. Tox21 Program National Center for Advancing Translational Sciences [NCATS] Division of Preclinical Innovation [DPI] U.S. Environmental Protection Agency [EPA] National Institutes of Environmental Health Sciences [NIEHS] National Toxicology Program [NTP] U.S. Food and Drug Administration [FDA] Tox21 Assay Overview: Beta adrenergic receptors (Beta-ARs) belong to the G-protein coupled receptor (GPCR) superfamily, includes three subtypes - beta1, beta2, and beta3. Beta1-AR is the predominant receptor subtype expressed in the heart, and beta2-AR is expressed in the kidney, lung, blood vessel and in the heart, and beta3 is found in the adipocytes. Beta1 and 2 ARs couple to Gs protein and elevate cyclic adenosine mono phosphate (cAMP), which activates protein kinase A and leads to the downstream signaling responsible for the physiological actions. Beta-AR agonists or antagonists are the most prescribed therapeutic agents for heart failure and asthma, and these were one of the first target receptors for the rational drug design. Tox21 10K compound library was screened using the cAMP-Gs dynamic assay (Cisbio Bioassays, Shelton, CT) to identify agonists/antagonists of the Gs-coupled human adrenergic, beta2 receptor (ADRB2) in the CHO-ADRB2 cell line (Codex BioSolutions, Inc. Gaithersburg, MD), which stably over-expresses ADRB2. The principle of cAMP-Gs dynamic assay is based on HTRF technology, which facilitates the fluorescence resonance energy transfer (FRET) between donor Europium cryptate and acceptor d2-labeled cAMP. The cAMP generated within cells competes with the red acceptor, d2-labled cAMP, for binding to the monoclonal anti-cAMP-cryptate (Europium donor). An increase in intracellular cAMP leads to the disruption of FRET signal, and the signal is inversely proportional to the cAMP concentration. Propranolol HCl (Sigma-Aldrich, St. Louis, MO) was used as a positive control in the screening.
Tox21 Assay Protocol Summary: CHO-ADRB2 cells were dispensed at 1,000/well in 4uL assay medium into white/solid 1536-well plates (Greiner Bio-One North America Inc., Monroe, NC) using a Multidrop Combi dispenser (ThermoFisher Scientific, Waltham, MA). The assay plates were incubated at 37C and 5% CO2 for an overnight (18-20hr). Then positive control and test compounds dissolved in DMSO were transferred to the assay plates at 23nL using a Pintool station (Wako, San Diego, CA). Following the compound and positive control transfer, 1uL agonist-stimulation mix containing 1nM Isoproterenol HCl, 100uM IBMX and 25uM Ro-20-1724 was added to each well of the assay plates using BioRAPTR Flying Reagent Dispenser (FRD, Beckman Coulter, Brea, CA). The assay plates were incubated at room temperature for 0.5hr. Then 2.5ul each d2-labled cAMP and anti-cAMP-cryptate solutions were added separately to each well of the assay plates using an FRD and the assay plates were incubated at room temperature for 1hr. The fluorescence signal was measured at two different wavelengths (665nm and 615nm) using an Envision plate reader (Perkin Elmer, Shelton, CT). Data were expressed as the ratio of 665 nm/615 nm.
On the % scale 0 is the no-effect control and ±100 the full control effect; potency means the concentration at half of the fitted maximal effect.

Beta-2 adrenergic receptor (Homo sapiens), sequence (P07550 whole entry, looked up): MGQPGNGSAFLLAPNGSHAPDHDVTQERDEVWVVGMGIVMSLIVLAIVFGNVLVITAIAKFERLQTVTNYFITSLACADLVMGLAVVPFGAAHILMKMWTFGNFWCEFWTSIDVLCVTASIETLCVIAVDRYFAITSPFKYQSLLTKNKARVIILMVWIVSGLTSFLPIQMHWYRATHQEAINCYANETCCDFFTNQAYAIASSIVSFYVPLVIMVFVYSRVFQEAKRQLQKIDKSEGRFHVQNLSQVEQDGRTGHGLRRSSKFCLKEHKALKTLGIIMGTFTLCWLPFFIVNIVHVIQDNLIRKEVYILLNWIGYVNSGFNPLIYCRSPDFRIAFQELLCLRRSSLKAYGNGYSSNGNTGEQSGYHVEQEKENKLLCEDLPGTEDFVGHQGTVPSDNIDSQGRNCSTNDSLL

| Compound | activity change, negative = inhibition | Potency |
| --- | --- | --- |
| Cc1ccc2c(c1)C1CN(C)CCC1N2 (stereo not given) | -2.7% [at 19 µM] | – |
| CCCN(CCC)c1c([N+](=O)[O-])cc(S(C)(=O)=O)cc1[N+](=O)[O-] | -0.0351% | – |
| CCO/N=C(\CC)C1=C(O)CC(c2c(C)cc(C)cc2C)CC1=O (stereo not given) | -0.471% | – |
| CCN(CCO)CCn1c(Cc2ccccc2)nc2c1c(=O)n(C)c(=O)n2C | -10.1% [at 42.5 µM] | – |
| O=[N+]([O-])c1ccc(Oc2ccc(C(F)(F)F)cc2[N+](=O)[O-])cc1 | -6.24% | – |
| CCC[CH2][Sn]([CH2]CCC)([CH2]CCC)[O][Sn]([CH2]CCC)([CH2]CCC)[CH2]CCC | – | 1.68 µM (active) |
| C[C@@H]1CC2=CC(=O)CC[C@@H]2[C@H]2CC[C@@]3(C)[C@@H](CC[C@]3(C)O)[C@@H]21 | 2.02% [at 42.5 µM] | – |
| CC(Oc1cccc(Cl)c1)C(=O)O (stereo not given) | 0.626% | – |
| CO/N=C(\C(=O)OC)c1ccccc1CO/N=C(\C)c1cccc(C(F)(F)F)c1 | 0.807% | – |
| CCCCn1cc[n+](C)c1 (tested in a mixture with another compound) | 10.6% | – |
| c1ccc2c(c1)cc1ccc3cccc4ccc2c1c34 | 3.18% | – |
| Brc1ccccc1 | -3.26% | – |
| COC1CC(=C(c2cccs2)c2cccs2)C[N+](C)(C)C1 (stereo not given) | -9.58% [at 42.5 µM] | – |
| COc1cc(CC(C)N)cc2c1OCO2 (stereo not given) | – | 32 µM (active) |
| C=C(C)CN(CC)c1c([N+](=O)[O-])cc(C(F)(F)F)cc1[N+](=O)[O-] | 14.5% | – |
| C[As+](C)(C)CC(=O)[O-] | 0.329% | – |
| CCCSP(=S)(OCC)Oc1ccc(SC)cc1 (stereo not given) | -0.0184% | – |
| CCCCc1ccccc1 | -0.915% | – |
| CC(C)(C)c1ccc(OP(=O)(Oc2ccccc2)Oc2ccccc2)cc1 | 5.92% | – |
| NC(=O)CS(=O)C(c1ccccc1)c1ccccc1 (stereo not given) | 10.8% [at 42.5 µM] | – |

| Compound | activity change, negative = inhibition | Potency |
| --- | --- | --- |
| BrC(Br)C(Br)(Br)Br | 2.19% | – |
| O=Cc1ccc2c(c1)OCO2 | 2.35% | – |
| CCCCCCC(=O)CCCCCC/C=C/C[C@@H](O)[C@H](O)[C@@](N)(CO)C(=O)O | 9.53% [at 19 µM] | – |
| Cc1nnc2n1-c1sc(CCC(=O)N3CCOCC3)cc1C(c1ccccc1Cl)=NC2 | – | 29.8 µM (active) |
| CC(C)[C@@H](C(=O)O[C@@H](C#N)c1cccc(Oc2ccccc2)c1)c1ccc(Cl)cc1 | – | inactive |
| CCCN(CCC)C(=O)Cc1c(-c2ccc(Cl)cc2)nc2ccc(Cl)cn12 | -11.8% [at 42.5 µM] | – |
| CN1C2CCC(C)(C)C1CC(OC(=O)C(O)(c1cccs1)c1cccs1)C2 (stereo not given) | 7.05% [at 42.5 µM] | – |
| O=[N+]([O-])c1ccc(O)c([N+](=O)[O-])c1 | – | inactive |
| CCCCOP(=O)(O)OCCCC | 6.15% | – |
| CCC(=O)C(CCN(C)C)(c1ccccc1)c1ccccc1 | -18.3% [at 42.5 µM] | – |
| COP(=S)(OC)Oc1ccc([N+](=O)[O-])c(C)c1 | 11.6% | – |
| Cc1cccc2sc3nncn3c12 | -1.31% | – |
| CC(=O)[O-].CC(=O)[O-].O.O.[Cd+2] | -8.6% | – |
| CCCCc1ccc(O)cc1 | 3.85% | – |
| Cc1cc(C)c(C(=O)P(=O)(c2ccccc2)c2ccccc2)c(C)c1 | -23.8% | – |
| CN/C(=N\[N+](=O)[O-])NCC1CCOC1 (stereo not given) | 2.53% | – |
| COP(=S)(OC)Oc1ccc([N+](=O)[O-])cc1Cl | -4.61% | – |
| N#C/C=C/c1ccccc1 | -0.297% | – |
| NC(=O)c1ccc(N)nc1 | -2.04% | – |
| CNC(=O)Oc1ccccc1C(C)C | 3.88% | – |
